Screening data deposited in PubChem BioAssay by National Center for Advancing Translational Sciences (NCATS).
TDP1 cell CPT – qHTS for Inhibitors of human tyrosyl-DNA phosphodiesterase 1 (TDP1): qHTS in cells in presence of CPT | chicken DT40 Tdp1-/-;hTDP1 cells + 20 nM CPT, ATP luminescence, 48 h | AID 686979, 2013 | 12% of 420,000 active | Potency, µM (titrated, usually from 46.2 µM), inactives show top-dose activity change, negative = growth inhibition, most hits filed as inhibitors; note: % is set by controls: 0 for no effect and ±100 for the full control effect; nearly all actives have a fitted effect of over 55% in size
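Chicken DT40 Tdp1-/- cells stably complemented with human TDP1 were seeded at 400 cells/well in medium containing 20 nM camptothecin, exposed to pin-transferred compounds, and grown at 37 °C for at least 48 hr. Viability was read as ATP luminescence.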
ClpP mod – qHTS Assay for Activators of ClpP; Potency, µM (top dose mostly 57.5 µM), for the others: top-dose activity change, negative = active; purified B. subtilis ClpP, FRET peptide cleavage, 20 min; 1.9% of 340,000 active; AID 651965, 2013; ATP-dependent Clp protease proteolytic subunit (Bacillus subtilis (strain 168)), P80244; active = well fitted falling curve with a large enough effect; inconclusive = small, poorly fitted or top-dose-only effect; inactive = no such curve, though single readings can be large or run the other way; note: the source files actives as falling curves though it sought activators and does not explain the sign; nearly all actives have a fitted effect of over 65% in size
Target sequence (P80244 whole entry, looked up): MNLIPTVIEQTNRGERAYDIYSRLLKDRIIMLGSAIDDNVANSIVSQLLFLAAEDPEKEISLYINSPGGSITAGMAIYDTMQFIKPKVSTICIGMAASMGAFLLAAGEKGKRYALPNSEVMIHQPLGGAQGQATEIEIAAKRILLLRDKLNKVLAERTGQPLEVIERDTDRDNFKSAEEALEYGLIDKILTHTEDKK
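FRET quenching reversal measured ClpP activation: 10 microg/mL B. subtilis ClpP at pH 8 with the FRET-FV decapeptide, read at 430 nm after 320 nm excitation. The 20-min minus 0-min signal was scaled between DMSO/no-enzyme wells and ADEP (5.8 microM final).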
DT40 TDP1 no CPT – qHTS for Inhibitors of human tyrosyl-DNA phosphodiesterase 1 (TDP1): qHTS in cells in absence of CPT | Potency, µM (series often up to 46.2 µM), for the others: at the highest dose activity change, negative = growth inhibition, actives largely listed as inhibitors | DT40 Tdp1-/- hTDP1 cells, no CPT, ATP luminescence, 48 h | 15% of 420,000 active; note: % is set by controls: 0 for no effect and ±100 for the full control effect; nearly all actives have a fitted effect of over 55% in size
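No-CPT arm: Tdp1-/-;hTDP1 DT40 cells (400/well) plus compounds, incubated ≥48 hr at 37 °C. Readout CellTiter-Glo luminescence.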
TDP1 block – qHTS Assay for Inhibitors of Tyrosyl-DNA Phosphodiesterase (TDP1). Potency, µM (highest dose often 130 µM), without a hit: top-dose activity change, negative = inhibition, actives largely listed as inhibitors. 0.28% of 350,000 active. AID 485290, 2010. Tyrosyl-DNA phosphodiesterase 1 (Homo sapiens), Q9NUW8. recombinant TDP1, AlphaScreen DNA substrate cleavage; note: % is set by controls: 0 for no effect and ±100 for the full control effect; nearly all actives have a fitted effect of over 40% in size
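Signal: AlphaScreen proximity between streptavidin donor and anti-FITC acceptor beads on intact substrate. Reaction: Tdp1 1 nM, substrate 15 nM final, 5 min RT after 15 min compound preincubation.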
Active calls of the source: *; ? = inconclusive; . = no result given; [ ] = dose if it differs, or a comment. Only some compounds are listed: those with a hit (about 17% of all), similar ones and a draw of the others. Unless noted, calls come from the whole dose curve; as a rule, active = well fitted curve in the direction sought with a large enough effect; inconclusive = small, poorly fitted or top-dose-only effect, or another doubt; inactive = no such curve, though single readings can be large; an effect the other way counts as inactive or inconclusive. Potency is the fitted concentration of half-maximal effect.

SMILES | TDP1 cell CPT | ClpP mod | DT40 TDP1 no CPT | TDP1 block
Cn1cc(S(=O)(=O)c2cccc(Cl)c2)c(=O)c2cc(F)c(N3CCN(c4ccccc4)CC3)cc21 | 4% | ? | -13% | 2%
CCCCN(C(=O)c1cc(CC)c(C)s1)c1c(N)n(CCC)c(=O)[nH]c1=O | -3% | 1% | 9% | -11%
O=C(Nc1nnc(S(=O)(=O)N2CCN(c3ccc(F)cc3)CC2)s1)c1ccco1 | 16µM* | -5% | ? | 4%
CN1CCc2nc3sc(C(=O)Nc4cccc(C#N)c4)c(N)c3cc2C1 | 21µM* | -10% | 8.2µM* | -7%
CCSc1ccc(-c2cc(NC=O)c3ncc(-c4cc(OC)c(OC)c(OC)c4)n3c2)cc1 | ? | -26% | ? | .
Cc1ccc(C(=O)N2CCN(Cc3nc4sc5c(c4c(=O)[nH]3)CCCC5)CC2)cc1 | 29µM* | -1% | 21µM* | 14%
CCc1nc2ccc(C(=O)NCCOc3ccc(OC)cc3)cn2c1N(C)Cc1ccc(N(C)C)cc1 | 23µM* | -1% | ? | .
COc1cccc(Nc2nc(NCC3CCCO3)c3ccccc3n2)c1 (stereo unspecified) | 6.5µM* | ? | 5.2µM* | 7%
COc1cccc(CN(C)C(=O)c2ccc(S(=O)(=O)Nc3ccccc3F)cc2)c1OC | ? | -5% | ? | 0%
CSc1cccc(NC(=O)N2CCc3ccc(NC(=O)c4ccccn4)cc3C2)c1 | ? | -25% | 13µM* | 4%
CCNC(=O)C1(C)CCN(C(=O)c2ccc3ccccc3c2)C1 (stereo unspecified) | 9% | 1% | 5% | .
CCc1ccccc1NC(=O)CNC(=O)CSC(=S)N1CCCC1 | -13% | 0% | 1% | 1%
O=[N+]([O-])c1ccc(OCC(O)CN(C2CCCCC2)C2CCCCC2)cc1 (stereo unspecified) | ? | -2% | ? | 0%
CCC[n+]1c(/C=C/c2c(OC)cc(OC)cc2OC)ccc2ccccc21 | 0.11µM* | 1% | 0.089µM* | .
Cc1csc2c(N3CCN(S(=O)(=O)c4ccc(Cl)cc4)CC3)ncnc12 | -21% | . | 23µM* | 7%
CN(C(=O)CO)c1c(I)c(C(=O)NCC(O)CO)c(I)c(C(=O)NCC(O)CO)c1I (stereo unspecified) | 1% | . | -4% | .
CCOC(=O)c1[nH]c2ccc(OC)cc2c1NC(=S)N1CCN(C(=O)OCC)CC1 | 3% | 0% | -4% | 8%
Cc1ccc(S(=O)(=O)NCC2CCC(C(=O)NCCCOC(C)C)CC2)cc1 (stereo unspecified) | -3% | 1% | -13% | 5%
C#CCN1C=C(C(=O)OCC)C(C)N(Cc2ccccc2I)S1(=O)=O (stereo unspecified) | 13µM* | 1% | 8.2µM* | -6%[56.1 µM]
CCCCCCCCCCCCCCCCOCCOCCOCCOCCOCCOCCOCCOCCOCCOCCOCCOCCOCCOCCOCCOCCOCCOCCOCCOCCO | 24µM* | . | 7.5µM* | .
Cc1cc(C)n(-c2nc3ccccc3nc2N2CCN(C(=O)c3ccccc3)CC2)n1 | -19% | -2% | -29% | 0%
CCOCCCn1c(=N)c(C(=O)NC2CCCCC2)cc2c(=O)n3ccccc3nc21 | -5% | 4% | ? | .
CCOC(=O)[C@H]1[C@H]2COc3ccc(Br)cc3[C@H]2N2C(=O)CN(Cc3ccc(Cl)cc3)C(=O)[C@@]12C | ? | -8% | 23µM* | .
CCSc1ccc2cc(OC)ccc2[n+]1CC | 5.8µM* | . | 7.3µM* | 3%
O=C1[C@H](Cc2ccccc2)NCC=CC[C@@H](c2ccco2)N1Cc1ccccc1 | ? | 1% | ? | .
SMILES | TDP1 cell CPT | ClpP mod | DT40 TDP1 no CPT | TDP1 block
COc1cccc(Cn2c(=O)c(CCc3ccccc3)nc3cnc(OC)nc32)c1 | ? | . | 23µM* | .
COc1cc(C2Nc3cccc4cccc(c34)N2)cc(OC)c1OC(C)=O | ? | -4% | 23µM* | 0%
CCCCC[C@@H](C)N1C[C@H](COCc2ccccc2)Oc2cc(N3CCC[C@@H]3COC)ccc2S1(=O)=O | ? | ? | 15µM* | .
C=CCN(C(=O)c1ccc2snnc2c1)c1ccccc1 | 1% | . | -26% | -8%
Cc1cccc(C)c1NC(=O)CNC(=O)C(C)N(C)CC(=O)Nc1ccc(F)cc1 (stereo unspecified) | -19% | 2% | -9% | -5%
Cc1ccc(OCC(=O)Nc2ccccc2C(=O)N2CCCC2)cc1 | ? | 1% | 16µM* | 4%
Cc1ccc(OCC(=O)Nc2ccc3nn(-c4ccc(C)cc4)nc3c2)cc1 | -20% | -22% | -8% | -1%
Cn1ccnc1SCC(=O)NC1CCCCC1 | 1% | 1% | 9% | 6%
Cc1ccc(C)c(N2CCN(S(=O)(=O)CC34CCC(CC3=O)C4(C)C)CC2)c1 (stereo unspecified) | ? | 1% | -24% | 1%
CCOc1ccccc1N1C(=O)c2ccc(S(=O)(=O)c3ccc(C(=O)O)cc3)cc2C1=O | 1% | . | 1% | 12%
O=C(CSc1nnnn1-c1ccc(Cl)cc1)NC(=O)Nc1ccc2c(c1)OCCO2 | -27% | 0% | 1% | 2%
Cc1c(Cl)cccc1NC(=O)Cc1ccc([N+](=O)[O-])cc1 | -20% | . | ? | 5%
C=CCn1c(C)nnc1SCC(=O)Nc1ccccc1C(=O)NC1CC1 | -4% | 2% | -2% | 3%
COc1ccccc1CNC(=O)c1cccc(S(=O)(=O)N2CCN(c3ccc(F)cc3)CC2)c1 | ? | -4% | 12µM* | 1%
NC(=O)[C@H]1CC2(CC(c3cccc(NC(=O)COc4ccc(Cl)cc4)c3)=NO2)CN1C(=O)CC(c1ccccc1)c1ccccc1 (stereo partly specified) | ? | -4% | ? | 7%
COc1ccc(-n2cc(C(=O)N(C)c3cc(C)ccc3OC)c3ccccc3c2=O)cc1 | ? | -9% | 21µM* | 10%
CC(=O)Nc1ccccc1OCC(=O)N(Cc1ccccc1)C(C)C | 16µM* | -1% | 13µM* | 3%
Cc1ccc(N=Nc2ccc(O)c3ncccc23)cc1 | 13µM* | 0% | 13µM* | 10%
O=c1oc(-c2ccccc2)cc(Cl)c1Cl | 1.6µM* | -1% | 1.8µM* | .
Cc1ccccc1NC(=O)C1CC(=O)N(c2ccc3c4c(cccc24)CC3)C1 (stereo unspecified) | ? | -2% | -23% | 4%
COCCCNC(NC(=O)c1ccc(Cl)cc1)C(Cl)(Cl)Cl (stereo unspecified) | ? | -3% | 16µM* | 0%
CC(=O)Nc1ccccc1-c1nc2ccccc2n(Cc2cccc(Br)c2)c1=O | -4% | -3% | ? | 9%
CC(=O)c1cccc(NC(=O)C2CCCN(S(=O)(=O)c3cccc4cccnc34)C2)c1 (stereo unspecified) | 21µM* | -3% | ? | -3%
O=C(/C=C/c1ccccc1)OCCCCN=C1NS(=O)(=O)c2ccccc21 | 9.2µM* | . | 26µM* | 1%
COc1cccc(C(c2sc3nc(-c4ccco4)nn3c2O)N2CCN(C)CC2)c1 (stereo unspecified) | 0% | 2% | -19% | 5%
Cn1cccc1C(C#N)(CC#N)c1cccc(F)c1C#N (stereo unspecified) | 9% | 0% | 5% | -1%
